This is a sample that favours compounds with a hit; in the whole collection about 1% have one here.
RGS4 inh: inhibitors of human regulator of G protein signaling 4; Transcreener GDP fluorescence polarization, RGS4-accelerated GTP hydrolysis; actives 0.039% (n = 390,000); Potency, µM (doses to about 114 µM), for the others: top-dose activity change, negative = inhibition, usual class: inhibitors; further: nearly all actives have a fitted effect of over 75% in size
Target sequence (P49798 whole entry, looked up): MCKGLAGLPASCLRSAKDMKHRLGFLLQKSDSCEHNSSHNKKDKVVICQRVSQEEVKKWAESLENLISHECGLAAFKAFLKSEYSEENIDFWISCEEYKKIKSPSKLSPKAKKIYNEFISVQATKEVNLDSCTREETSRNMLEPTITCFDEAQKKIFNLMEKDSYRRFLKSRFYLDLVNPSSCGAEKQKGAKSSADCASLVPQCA
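MLSMR compounds (23 nl, pin-transferred) preincubated 10 min at room temperature with a 500nM (2x) first reagent, then RGS4 at 900nM (2x) plus Transcreener GDP mix added; fluorescence polarization (620/688 nm) read before and after 90 min at 30 °C.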
USP2a inh: inhibitors of human ubiquitin-specific protease USP2a; O75604; USP2 core, Ub-CHOP2 coupled fluorogenic reporter, 485/531; Potency, µM (doses to about 38.3 µM), without a hit: top-dose activity change, negative = inhibition, usual class: inhibitors; actives 0.01% (n = 330,000); AID 463254;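 further: plate controls were DMSO wells for no effect and full inhibition by NEM control for full effect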
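USP2 core (10nM final) preincubated 30min RT with compound in 20mM Tris-HCl pH 8.0, 2mM CaCl2, 2mM beta-mercaptoethanol, 0.05% CHAPS; 25nM Ub-CHOP2 plus 25nM reporter substrate added, fluorescence (Ex485/Em531) read after 60min.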
GALK inhibitor: inhibitors of human galactokinase. Purified GALK, Kinase-Glo residual ATP luminescence. AID 1868. P51570. Potency, µM (doses to about 57.5 µM), inactives show top-dose activity change, negative = inhibition, actives largely listed as inhibitors. actives 0.007% (n = 270,000)
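5 nM enzyme, 35 uM ATP, 100 uM galactose, 20 mM HEPES pH8.0, 5 mM MgCl2; 1 h RT; residual ATP by Kinase-Glo Plus luminescence, qHTS format.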
Eya2 inh: blocks the phosphatase activity of human Eya2 | O00167 | recombinant Eya2, OMFP fluorescence dephosphorylation (OMFP is methylfluorescein phosphate) | Potency, µM (titrated, usually from 76.9 µM), for inactives: top-dose activity, negative = inhibition, most hits filed as inhibitors | actives 0.006% (n = 330,000) | AID 488837
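Eya2 protein (added as 0.2 uM solution) was preincubated with compound for 10 min at ambient temperature in 50 mM HEPES pH 7.5, 50 mM NaCl, 5 uM MgCl2, 0.05% BSA, 1 mM DTT. OMFP (added at 50 uM) then reacted 10 min; fluorescence read at 485/525 nm.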
TrxR1 substrate: substrates of rat thioredoxin reductase 1; actives 0.01% (n = 390,000); purified TrxR1 substrate turnover, NADPH consumption readout; Potency, µM (highest dose often 114 µM), inactives show top-dose activity change, negative = substrate turnover; AID 588456; further: nearly all actives have a fitted effect of over 50% in size
Target sequence (O89049 whole entry, looked up): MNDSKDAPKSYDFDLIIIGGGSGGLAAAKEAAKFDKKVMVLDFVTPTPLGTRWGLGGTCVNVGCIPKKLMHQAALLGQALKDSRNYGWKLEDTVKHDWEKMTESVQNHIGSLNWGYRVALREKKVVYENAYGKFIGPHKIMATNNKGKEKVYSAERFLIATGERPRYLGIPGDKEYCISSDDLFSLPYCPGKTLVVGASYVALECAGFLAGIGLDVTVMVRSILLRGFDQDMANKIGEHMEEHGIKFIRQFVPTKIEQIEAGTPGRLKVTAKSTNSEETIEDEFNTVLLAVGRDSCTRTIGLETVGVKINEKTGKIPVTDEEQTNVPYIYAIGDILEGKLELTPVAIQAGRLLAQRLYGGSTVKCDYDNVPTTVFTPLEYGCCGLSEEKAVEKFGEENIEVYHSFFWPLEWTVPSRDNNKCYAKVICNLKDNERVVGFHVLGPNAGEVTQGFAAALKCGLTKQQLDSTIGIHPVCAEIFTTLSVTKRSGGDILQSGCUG
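Rat TrxR1, dispensed at 90 nM, was prereduced with 400 uM NADPH (final) for 5 min at ~22 deg C, then incubated with compound 15 min before 400 uM selenite. A first-read NADPH fluorescence drop versus no-compound background flagged substrates.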
TrxR1 inh: rat TrxR1 inhibition; Potency, µM (series often up to 114 µM), for the others: top-dose activity change, negative = inhibition, usual class: inhibitors; O89049; recombinant rTrxR1, NADPH fluorescence consumption, selenite substrate; AID 588453; actives 1% (n = 390,000); further: nearly all actives have a fitted effect of over 65% in size
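Rat TrxR1 (90 nM in the dispensed reagent) was pre-reduced with 400 uM NADPH for 5 min at room temperature, then incubated with compound for 15 min. After 400 uM selenite was added, NADPH fluorescence (Ex 340/Em 450 nm) was followed for 8 min.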
An asterisk follows results filed as active; ? = inconclusive; / = no result shown; ! = a repeat was not active; [ ] = remark or other dose. The call rests on the fitted dose curve; in most records, active means well fitted curve in the direction sought with a large enough effect; inconclusive means small, poorly fitted or top-dose-only effect, or another doubt; inactive means no such curve, though single readings can be large; an effect the other way counts as inactive or inconclusive. Unless noted, on the % scale 0 is the no-effect control and ±100 the full control effect; potency means the concentration at half of the fitted maximal effect.

SMILES	RGS4 inh	USP2a inh	GALK inhibitor	Eya2 inh	TrxR1 substrate	TrxR1 inh
CCc1nnc(NC(=O)c2ccccc2NC(=O)C2CCN(C(=O)c3ccco3)CC2)s1	-22%	/	/	/	5%	-8%
O=S(=O)(c1ccc2c(Cl)cccc2c1)N1CCN(c2nc(-c3cccs3)nc3ccccc23)CC1	29%	/	/	/	-3%	3%
O=C(COC(=O)c1ccc([N+](=O)[O-])o1)NC1CCCCC1	16%	7%	/	3%	-8%	16µM*
Cc1cc(NC(=O)CSc2nnc(COc3ccccc3)n2Cc2ccco2)no1	1%	0%	1%	2%	11%	20%
O=C(CSc1ccccc1Cl)c1ccco1	-15%	2%	9%	13%	-8%	?
N#C/C(=C\c1ccc[nH]1)C(=O)c1ccccc1	-3%	4%	1%	-15%	3%	8%
O=C(CN(CCc1c[nH]c2ccccc12)S(=O)(=O)c1ccccc1)N1CCCCCC1	/	/	/	/	4%	29%
CSc1ccc(/C=C2\C=Cc3cc([N+](=O)[O-])ccc32)cc1	/	/	/	/	-9%	?
COC(=O)N1C(=O)[C@](c2ccccc2)(C2CCCC2)N1C(=O)OC	-1%	4%	/	10%	13%[57.1 µM]	?
CCNc1ccc(/C=C/c2ccnc3ccccc23)cc1	/	/	/	/	-11%	-10%[0.0914 µM]
O=C(COc1ccccc1C(=O)Nc1ccccc1)Nc1cccc(Cl)c1	/	/	/	/	-6%	3%
COc1ccc(C(=O)CN2CCN(S(=O)(=O)c3cccc([N+](=O)[O-])c3)CC2)cc1OC	-3%	?	0%	-16%	-10%	-19%
CCN1CCC2(CC1)N=C(c1ccc(F)cc1)C(=S)N2C(=O)c1ccc(C(C)(C)C)cc1	?	-5%	4%	-3%	4%[57.1 µM]	-23%[57.1 µM]
Cc1ccccc1OCC(=O)Nc1ccc(S(=O)(=O)N(Cc2ccccc2)c2ccccc2)cc1	18%	/	/	/	-4%	36%
CCN(CC)C(=S)SSC(=S)N(CC)CC	1.1µM*!	9%	6%	8%	-5%[57.1 µM]	?
O=C(O)/C=C/C(=O)c1ccc(O)cc1	-45%	-1%	-1%	9%	-6%	18µM*
COC(=O)/C=C\C(C#N)(C#N)N=Cc1ccc(OC)cc1	-52%	/	/	/	-5%	2.2µM*
CCOc1ccc(S(=O)(=O)NCC(c2cccs2)S(=O)(=O)c2ccc(C)cc2)cc1 (stereo not drawn)	-45%	/	/	/	0%[57.1 µM]	0.89µM*
Cc1ccc(NCCC(=O)c2cccs2)cc1C	-14%	0%	-1%	-24%	13%[57.1 µM]	4.5µM*
CCOC(=O)c1c(C)[nH]c(C(=O)OC(C(=O)N(C)C)c2ccccc2)c1C (stereo not drawn)	/	/	/	/	1%	8%
Cc1occc1C(=O)NCc1cccc(CNC(=O)c2ccoc2C)c1	?	-2%	0%	8%	-4%	8.9µM*
O=C(N[C@@H](Cc1ccccc1)C(=O)CCl)OCc1ccccc1	3.4µM*	2%	/	-6%	9%[57.1 µM]	21µM*
C=C1CN(Cc2ccccc2)S(=O)(=O)c2ccccc21	14%	3%	-2%	-3%	-1%	28µM*!
Cc1ccccc1S(=O)(=O)NC1OC(=O)C(Oc2ccccc2)=C1Br (stereo not drawn)	-8%	1%	-3%	16%	6%[57.1 µM]	?
C=CCn1c(SCc2nc3ccccc3nc2C)nnc1-c1ccoc1C	?	-10%	6%	1%	0%	45µM*
SMILES	RGS4 inh	USP2a inh	GALK inhibitor	Eya2 inh	TrxR1 substrate	TrxR1 inh
CC(/C=C/C(=O)c1ccc(C)cc1)=C\c1ccccc1	-15%	-2%	1%	10%	-2%	4%
CC(C)(C)OC(=O)NCCC(=O)Oc1ccc2ccc(=O)oc2c1	-6%	1%	-1%	14%	102%	50µM*
CC(=O)Nc1nonc1-c1nc2ccccc2n1N(C(C)=O)C(C)=O	-18%	3%	2%	10%	24%	56µM*
CCCCCCCCOC(=O)c1cc([N+](=O)[O-])c(Sc2ncnc3nc[nH]c23)c([N+](=O)[O-])c1	?	/	/	/	-7%	40µM*
Cc1cccc2c(C(O)c3cn(C)c4ccccc34)c[nH]c12 (stereo not drawn)	/	/	/	/	-2%	-17%
CSc1nc(O)c(C(c2ccc(O)cc2)c2c(O)nc(SC)[nH]c2=O)c(=O)[nH]1	?	0%	5%	12%	2%	8.9µM*
COc1ccc(C(C)=O)cc1COC(=O)c1ccc(C)c(S(=O)(=O)N2CCOCC2)c1	-46%	-3%	/	-16%	-2%	35µM*
Cc1ccc(S(=O)(=O)c2nc(C(C)(C)C)oc2N2CCOCC2)cc1	?	0%	1%	5%	11%[57.1 µM]	0.56µM*
O=C(CSc1nnnn1-c1ccc(F)cc1)c1ccc(O)c(O)c1	-14%	5.6µM*	-1%	2%	-3%[57.1 µM]	-1%[57.1 µM]
COc1cc(C=Nc2ccccc2C(=O)Nc2ccccc2)cc(OC)c1OC	17%	3%	/	-6%	101%	22µM*
COC(=O)C1=C(NC(=O)COc2ccc(Cl)cc2Cl)CCS1	-3%	4%	0%	-7%	11%[57.1 µM]	14%[57.1 µM]
COC(=O)c1ccccc1NC(=S)NC(=O)c1ccccc1	?	-1%	-3%	-8%	0%	?
CC(C)c1cc(NC(=O)CCl)on1	0%	0%	0%	5%	0%	50µM*
CCOc1ccc(C(=O)Nc2ccc3nc(SCC(=O)N4CCOCC4)sc3c2)cc1	-5%	/	/	/	4%	14%
Cc1occc1C(=O)NCc1ccc2c(c1)OCO2	-5%	3%	-3%	14%	-4%	-7%
CCOc1cnn(-c2cc(Oc3ccc(C)cc3)ncn2)c(=O)c1Cl	-1%	3%	2%	0%	7%	15%
O=C(c1ccccc1)n1nnc2ccccc21	14%	/	0%	/	-2%	5µM*
c1ccc2c(c1)NCC1CCCN21 (stereo not drawn)	-43%	0%	/	-8%	-9%	79µM*
Nc1ccc2c(c1Cl)C(=O)c1ccc(N)c(Cl)c1C2=O	-9%	4%	-1%	-1%	11%[57.1 µM]	17%[57.1 µM]
CCOC(=O)C=C(C(=O)OCC)C(=O)OCC	?	0%	1%	-8%	9%	3.5µM*
CC(C)=CNNC(=O)c1ccc(O)cc1	/	/	/	/	1%	14%

Screening data from PubChem BioAssay.
